Measured values reported in ChEMBL document CHEMBL1961873, “Compounds: GSK PKIS; Assays: Nanosyn kinase panel” (2012).

How the values were obtained:
[1] = molecular target: Rho-associated protein kinase 1 (Homo sapiens) (UniProt Q13464); details: at 1 µM;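 note: reported values are mean percent inhibition of ROCK1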
[2] = molecular target: Rho-associated protein kinase 2 (Homo sapiens) (UniProt O75116); details: at 0.1 µM
[3] = molecular target: Rho-associated protein kinase 2 (Homo sapiens) (UniProt O75116); details: at 1 µM
[4] = molecular target: Ribosomal protein S6 kinase alpha-1 (Homo sapiens) (UniProt Q15418); details: at 0.1 µM
[5] = molecular target: Ribosomal protein S6 kinase alpha-1 (Homo sapiens) (UniProt Q15418); details: at 1 µM
[6] = molecular target: Ribosomal protein S6 kinase alpha-3 (Homo sapiens) (UniProt P51812); details: at 0.1 µM
Ribosomal protein S6 kinase alpha-3 (Homo sapiens), sequence (P51812 whole entry): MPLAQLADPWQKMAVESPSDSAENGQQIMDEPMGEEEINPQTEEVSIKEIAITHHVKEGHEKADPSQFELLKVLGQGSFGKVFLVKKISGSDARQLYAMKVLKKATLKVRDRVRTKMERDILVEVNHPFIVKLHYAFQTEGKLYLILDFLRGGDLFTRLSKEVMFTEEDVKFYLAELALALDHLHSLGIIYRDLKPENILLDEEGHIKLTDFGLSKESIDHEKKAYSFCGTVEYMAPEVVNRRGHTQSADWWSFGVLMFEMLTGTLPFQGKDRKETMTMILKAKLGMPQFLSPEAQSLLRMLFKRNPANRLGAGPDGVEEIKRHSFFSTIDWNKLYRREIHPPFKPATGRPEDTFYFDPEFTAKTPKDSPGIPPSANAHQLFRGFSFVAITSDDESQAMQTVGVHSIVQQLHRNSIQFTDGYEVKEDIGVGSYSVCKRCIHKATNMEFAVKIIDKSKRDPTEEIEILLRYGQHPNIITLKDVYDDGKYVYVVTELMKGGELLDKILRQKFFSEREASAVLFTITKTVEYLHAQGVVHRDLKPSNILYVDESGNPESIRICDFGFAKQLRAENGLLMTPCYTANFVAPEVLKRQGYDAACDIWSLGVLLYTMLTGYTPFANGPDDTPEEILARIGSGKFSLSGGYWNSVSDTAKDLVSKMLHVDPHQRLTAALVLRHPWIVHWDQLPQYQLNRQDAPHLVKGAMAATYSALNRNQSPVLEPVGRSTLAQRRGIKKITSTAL

[7] = molecular target: Ribosomal protein S6 kinase alpha-3 (Homo sapiens) (UniProt P51812); details: at 1 µM
[8] = molecular target: Ribosomal protein S6 kinase alpha-2 (Homo sapiens) (UniProt Q15349); details: at 0.1 µM
Ribosomal protein S6 kinase alpha-2 (Homo sapiens), sequence (Q15349 whole entry): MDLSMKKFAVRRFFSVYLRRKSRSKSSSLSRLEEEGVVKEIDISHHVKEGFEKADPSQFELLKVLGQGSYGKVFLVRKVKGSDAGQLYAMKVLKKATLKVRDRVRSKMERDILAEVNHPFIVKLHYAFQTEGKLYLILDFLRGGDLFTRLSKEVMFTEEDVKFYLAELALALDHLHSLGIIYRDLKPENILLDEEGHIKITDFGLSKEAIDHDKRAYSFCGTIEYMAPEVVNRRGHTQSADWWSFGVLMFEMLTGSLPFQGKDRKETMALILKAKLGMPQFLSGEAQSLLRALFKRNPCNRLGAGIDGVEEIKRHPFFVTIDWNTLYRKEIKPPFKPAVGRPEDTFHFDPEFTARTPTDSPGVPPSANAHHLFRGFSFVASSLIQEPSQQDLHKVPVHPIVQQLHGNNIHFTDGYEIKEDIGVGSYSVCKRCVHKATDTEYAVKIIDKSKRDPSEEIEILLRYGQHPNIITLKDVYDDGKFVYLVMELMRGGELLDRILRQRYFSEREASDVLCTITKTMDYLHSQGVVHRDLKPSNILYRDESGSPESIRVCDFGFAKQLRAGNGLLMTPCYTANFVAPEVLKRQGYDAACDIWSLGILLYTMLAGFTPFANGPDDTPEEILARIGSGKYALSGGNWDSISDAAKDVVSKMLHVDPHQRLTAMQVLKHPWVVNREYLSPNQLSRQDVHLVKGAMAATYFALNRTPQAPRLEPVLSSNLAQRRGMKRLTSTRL

[9] = molecular target: Ribosomal protein S6 kinase alpha-2 (Homo sapiens) (UniProt Q15349); details: at 1 µM
[10] = molecular target: Ribosomal protein S6 kinase alpha-6 (Homo sapiens) (UniProt Q9UK32); details: at 0.1 µM
Ribosomal protein S6 kinase alpha-6 (Homo sapiens), sequence (Q9UK32 whole entry): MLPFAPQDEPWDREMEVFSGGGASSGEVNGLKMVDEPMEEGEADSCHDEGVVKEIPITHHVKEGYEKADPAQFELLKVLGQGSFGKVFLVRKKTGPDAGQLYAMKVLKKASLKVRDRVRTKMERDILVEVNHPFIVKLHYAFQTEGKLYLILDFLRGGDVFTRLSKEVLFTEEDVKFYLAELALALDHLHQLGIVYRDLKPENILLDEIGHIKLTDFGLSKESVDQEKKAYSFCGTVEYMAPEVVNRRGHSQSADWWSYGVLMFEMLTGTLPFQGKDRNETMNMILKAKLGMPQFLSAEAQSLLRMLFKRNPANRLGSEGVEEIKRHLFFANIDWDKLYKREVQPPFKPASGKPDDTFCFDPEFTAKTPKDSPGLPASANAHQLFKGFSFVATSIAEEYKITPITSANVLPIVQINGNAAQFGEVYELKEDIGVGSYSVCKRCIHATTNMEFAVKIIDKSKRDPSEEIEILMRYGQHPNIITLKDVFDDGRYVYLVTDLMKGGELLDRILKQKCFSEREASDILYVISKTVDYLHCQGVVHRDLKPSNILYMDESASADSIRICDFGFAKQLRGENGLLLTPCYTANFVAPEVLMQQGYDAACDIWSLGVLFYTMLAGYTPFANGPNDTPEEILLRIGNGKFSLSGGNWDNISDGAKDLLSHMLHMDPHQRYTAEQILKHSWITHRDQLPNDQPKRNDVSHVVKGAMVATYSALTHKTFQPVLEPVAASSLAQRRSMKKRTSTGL

[11] = molecular target: Ribosomal protein S6 kinase alpha-6 (Homo sapiens) (UniProt Q9UK32); details: at 1 µM
[12] = molecular target: T1, Serine/threonine-protein kinase Sgk1 (Homo sapiens) (UniProt O00141); details: at 0.1 µM
T1 sequence (whole entry): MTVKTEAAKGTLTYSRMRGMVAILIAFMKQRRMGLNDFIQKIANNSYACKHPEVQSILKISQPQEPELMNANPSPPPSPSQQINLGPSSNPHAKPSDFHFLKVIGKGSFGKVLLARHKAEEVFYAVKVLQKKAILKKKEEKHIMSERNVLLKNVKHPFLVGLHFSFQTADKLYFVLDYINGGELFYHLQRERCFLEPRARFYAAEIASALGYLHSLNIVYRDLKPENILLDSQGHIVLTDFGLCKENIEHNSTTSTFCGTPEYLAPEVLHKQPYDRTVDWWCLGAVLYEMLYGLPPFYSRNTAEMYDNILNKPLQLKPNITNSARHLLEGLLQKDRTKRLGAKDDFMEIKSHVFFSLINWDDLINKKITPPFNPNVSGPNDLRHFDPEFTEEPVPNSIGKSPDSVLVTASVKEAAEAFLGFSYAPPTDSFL

[13] = molecular target: T1, Serine/threonine-protein kinase Sgk1 (Homo sapiens); details: at 1 µM
[14] = molecular target: T2, Serine/threonine-protein kinase Sgk2 (Homo sapiens) (UniProt Q9HBY8); details: at 0.1 µM
T2 sequence (whole entry): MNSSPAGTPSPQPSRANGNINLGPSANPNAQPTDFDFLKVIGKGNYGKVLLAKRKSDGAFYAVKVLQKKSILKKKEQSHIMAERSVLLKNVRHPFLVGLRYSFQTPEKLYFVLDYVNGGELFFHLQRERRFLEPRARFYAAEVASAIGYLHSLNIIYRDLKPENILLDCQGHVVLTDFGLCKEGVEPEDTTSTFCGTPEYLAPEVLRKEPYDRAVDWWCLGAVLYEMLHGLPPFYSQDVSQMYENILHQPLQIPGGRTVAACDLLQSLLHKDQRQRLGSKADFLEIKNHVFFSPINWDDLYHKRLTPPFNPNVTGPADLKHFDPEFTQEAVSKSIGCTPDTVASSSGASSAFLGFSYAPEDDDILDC

[15] = molecular target: T2, Serine/threonine-protein kinase Sgk2 (Homo sapiens); details: at 1 µM
[16] = molecular target: T3, Serine/threonine-protein kinase Sgk3 (Homo sapiens) (UniProt Q96BR1); details: at 0.1 µM
T3 sequence (whole entry): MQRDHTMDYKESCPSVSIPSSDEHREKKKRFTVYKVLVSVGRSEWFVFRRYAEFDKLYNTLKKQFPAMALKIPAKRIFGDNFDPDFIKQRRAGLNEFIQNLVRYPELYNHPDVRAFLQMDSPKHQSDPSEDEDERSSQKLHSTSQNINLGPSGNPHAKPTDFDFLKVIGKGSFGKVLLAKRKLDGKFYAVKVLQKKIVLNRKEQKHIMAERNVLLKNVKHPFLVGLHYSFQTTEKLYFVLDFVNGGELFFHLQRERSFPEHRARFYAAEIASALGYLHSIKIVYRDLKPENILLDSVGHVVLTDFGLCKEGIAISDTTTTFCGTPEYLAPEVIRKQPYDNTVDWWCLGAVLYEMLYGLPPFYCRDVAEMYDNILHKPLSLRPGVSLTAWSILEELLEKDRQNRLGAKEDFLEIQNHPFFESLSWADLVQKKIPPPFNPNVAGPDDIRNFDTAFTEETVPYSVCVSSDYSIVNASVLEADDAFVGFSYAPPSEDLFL

[17] = molecular target: T3, Serine/threonine-protein kinase Sgk3 (Homo sapiens); details: at 1 µM
[18] = molecular target: 5'-AMP-activated protein kinase catalytic subunit alpha-1 (Homo sapiens) (UniProt Q13131); details: at 0.1 µM
5'-AMP-activated protein kinase catalytic subunit alpha-1 (Homo sapiens), sequence (Q13131 whole entry, looked up): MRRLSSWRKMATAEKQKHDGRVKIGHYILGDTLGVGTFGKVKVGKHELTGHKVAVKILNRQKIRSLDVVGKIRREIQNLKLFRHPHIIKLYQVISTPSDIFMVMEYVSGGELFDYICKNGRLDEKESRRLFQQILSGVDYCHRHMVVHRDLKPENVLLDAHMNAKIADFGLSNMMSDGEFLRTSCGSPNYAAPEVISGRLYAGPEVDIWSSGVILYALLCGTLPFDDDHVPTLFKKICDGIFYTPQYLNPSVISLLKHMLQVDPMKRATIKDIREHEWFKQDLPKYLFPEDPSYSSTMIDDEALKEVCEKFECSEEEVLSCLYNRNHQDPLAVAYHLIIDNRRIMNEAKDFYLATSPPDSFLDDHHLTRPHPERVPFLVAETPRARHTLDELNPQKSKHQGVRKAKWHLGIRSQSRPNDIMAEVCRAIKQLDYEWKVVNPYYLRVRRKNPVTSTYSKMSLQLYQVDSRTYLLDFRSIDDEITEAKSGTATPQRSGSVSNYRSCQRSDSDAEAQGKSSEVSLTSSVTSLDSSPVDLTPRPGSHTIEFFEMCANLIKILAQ

[19] = molecular target: 5'-AMP-activated protein kinase catalytic subunit alpha-1 (Homo sapiens) (UniProt Q13131); details: at 1 µM
[20] = molecular target: 5'-AMP-activated protein kinase catalytic subunit alpha-2 (Homo sapiens) (UniProt P54646); details: at 0.1 µM;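 note: mean inhibition measured on the AMPK complex of alpha2, beta1 and gamma1 subunits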
5'-AMP-activated protein kinase catalytic subunit alpha-2 (Homo sapiens), sequence (P54646 whole entry, looked up): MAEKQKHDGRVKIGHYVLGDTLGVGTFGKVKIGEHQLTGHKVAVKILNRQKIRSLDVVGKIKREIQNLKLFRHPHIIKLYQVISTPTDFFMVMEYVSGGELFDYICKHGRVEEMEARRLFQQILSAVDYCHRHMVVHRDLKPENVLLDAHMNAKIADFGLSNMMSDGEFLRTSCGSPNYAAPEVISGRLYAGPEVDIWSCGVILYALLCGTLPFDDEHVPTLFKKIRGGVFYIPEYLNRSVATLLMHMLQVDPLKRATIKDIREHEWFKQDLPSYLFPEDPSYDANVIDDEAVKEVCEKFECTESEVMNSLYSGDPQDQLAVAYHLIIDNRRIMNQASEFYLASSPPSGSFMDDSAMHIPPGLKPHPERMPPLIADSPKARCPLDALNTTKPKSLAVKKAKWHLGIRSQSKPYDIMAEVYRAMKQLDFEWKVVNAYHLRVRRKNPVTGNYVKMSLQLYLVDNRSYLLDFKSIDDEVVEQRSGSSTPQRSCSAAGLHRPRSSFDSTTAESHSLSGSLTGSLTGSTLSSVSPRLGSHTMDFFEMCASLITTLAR

Rho-associated protein kinase 2 (Homo sapiens), sequence (O75116 whole entry, looked up): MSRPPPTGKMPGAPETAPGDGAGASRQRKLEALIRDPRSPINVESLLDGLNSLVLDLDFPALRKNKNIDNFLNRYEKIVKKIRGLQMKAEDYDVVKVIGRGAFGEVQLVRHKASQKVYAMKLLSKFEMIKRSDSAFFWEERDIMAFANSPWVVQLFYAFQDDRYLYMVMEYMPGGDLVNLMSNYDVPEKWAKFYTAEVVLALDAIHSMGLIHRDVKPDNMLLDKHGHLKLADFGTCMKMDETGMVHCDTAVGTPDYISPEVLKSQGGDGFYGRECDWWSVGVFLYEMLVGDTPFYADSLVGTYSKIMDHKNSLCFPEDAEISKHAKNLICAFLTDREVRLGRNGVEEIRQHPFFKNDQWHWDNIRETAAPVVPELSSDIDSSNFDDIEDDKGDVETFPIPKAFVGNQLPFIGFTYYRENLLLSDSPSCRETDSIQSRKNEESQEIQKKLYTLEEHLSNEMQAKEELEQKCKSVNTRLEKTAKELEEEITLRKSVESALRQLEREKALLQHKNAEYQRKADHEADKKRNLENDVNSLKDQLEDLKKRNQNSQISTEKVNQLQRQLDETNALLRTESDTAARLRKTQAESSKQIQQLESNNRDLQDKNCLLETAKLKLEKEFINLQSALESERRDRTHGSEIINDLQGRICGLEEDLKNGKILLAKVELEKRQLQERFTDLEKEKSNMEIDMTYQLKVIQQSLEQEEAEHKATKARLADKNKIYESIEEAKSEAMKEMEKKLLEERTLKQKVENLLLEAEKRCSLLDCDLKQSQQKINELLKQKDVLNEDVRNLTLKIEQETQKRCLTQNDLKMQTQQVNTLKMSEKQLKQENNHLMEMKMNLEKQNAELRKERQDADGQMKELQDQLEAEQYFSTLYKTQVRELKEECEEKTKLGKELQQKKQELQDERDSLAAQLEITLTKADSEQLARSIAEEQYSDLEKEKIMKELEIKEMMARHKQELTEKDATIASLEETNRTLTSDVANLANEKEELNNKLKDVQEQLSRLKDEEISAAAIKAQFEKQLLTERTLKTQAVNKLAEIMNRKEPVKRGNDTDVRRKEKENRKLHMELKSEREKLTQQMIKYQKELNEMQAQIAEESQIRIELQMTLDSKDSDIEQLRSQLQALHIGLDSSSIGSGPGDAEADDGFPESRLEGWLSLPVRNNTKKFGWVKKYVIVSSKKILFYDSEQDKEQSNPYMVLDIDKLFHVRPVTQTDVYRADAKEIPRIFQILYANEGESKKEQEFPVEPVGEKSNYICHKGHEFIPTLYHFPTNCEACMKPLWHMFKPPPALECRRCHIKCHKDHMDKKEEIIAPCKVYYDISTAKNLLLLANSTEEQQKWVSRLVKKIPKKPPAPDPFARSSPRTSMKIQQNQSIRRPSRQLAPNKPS

Compound	inhibition [1]	inhibition [2]	inhibition [3]	inhibition [4]	inhibition [5]	inhibition [6]	inhibition [7]	inhibition [8]	inhibition [9]	inhibition [10]	inhibition [11]	inhibition [12]	inhibition [13]	inhibition [14]	inhibition [15]	inhibition [16]	inhibition [17]	inhibition [18]	inhibition [19]	inhibition [20]
COc1ccc(-c2cc3c(N)ncnc3o2)cc1	1.74%	0.73%	1.85%	1.04%	0.11%	1.43%	2.31%	-0.65%	0.29%	-0.28%	1.58%	0.5%	-0.33%	-1.01%	1.43%	-1.34%	-2.55%	0.03%	0.8%	0.21%
c1ccc(-c2nc3n(c2-c2ccc4c(c2)OCO4)CCC3)nc1	5.65%	5.54%	5.37%	4.98%	5.39%	4.41%	5.78%	1.95%	1.35%	1.28%	0.77%	1.69%	3.45%	2.66%	2.94%	2.37%	3.36%	1.01%	2.34%	3.38%
CCCN1CCC(c2ccc(Nc3nc(Nc4cc(F)ccc4C(N)=O)c4cc[nH]c4n3)c(OC)c2)CC1	64.6%	19.9%	69.8%	37.4%	69.7%	26.5%	66.8%	12%	53.5%	23.4%	63.4%	3.17%	13.8%	4.48%	5.14%	3.22%	4.03%	5.5%	26.9%	3.42%
CN(C)CCOc1ccc(-c2nc(-c3ccncc3)c(-c3ccc4c(c3)CC/C4=N\O)[nH]2)cc1	1.11%	3.19%	4.22%	2.14%	5.08%	1.07%	2%	1.9%	2.18%	0.86%	2.06%	2.17%	4.78%	2.44%	5.4%	2.89%	4.02%	2.12%	5.29%	-0.6%
CC1=C(C(=O)Nc2cc(Cl)c3[nH]ncc3c2)C(c2ccc(C(F)(F)F)cc2)CC(=O)N1 (stereo not given)	84%	72.3%	85.8%	27.8%	68.7%	22.3%	65.5%	13.1%	53.4%	7.7%	36.4%	4.9%	17.9%	4.31%	12.5%	8.68%	34.4%	18.4%	62.2%	5.35%
COc1cc(/C=N/Nc2ncnc3[nH]ncc23)ccc1O	5.67%	4.64%	13.9%	1.89%	11.3%	2.74%	11.7%	1.62%	9.77%	2.97%	13.3%	13%	54.4%	6.14%	19.9%	3.82%	5.26%	5.24%	20.5%	2.66%
COC(=O)Nc1nc2ccc(S(=O)(=O)c3ccc(NC(=O)Nc4cc(C(F)(F)F)ccc4F)cc3)cc2[nH]1	2.05%	1.37%	-0.72%	1.38%	0.31%	0.77%	0.41%	1.99%	2.47%	0.08%	1.27%	3.1%	0.95%	3.28%	0.53%	2.89%	1.57%	1.79%	1.58%	2.21%
Clc1ccc(-c2nn3ncccc3c2-c2ccnc(Nc3ccccc3)n2)cc1	4.03%	2.19%	3.84%	1.56%	2.48%	0.47%	1.89%	0.49%	1.37%	0.64%	1.59%	3.14%	1.09%	1.58%	0.53%	1.92%	-1.01%	0.45%	0.54%	1.86%
CNC(=O)c1cc(-c2ccc(F)cc2)cc(-c2ccc(S(=O)(=O)N3CCCC3)cc2)c1N	1.95%	1.69%	2.18%	0.9%	1.77%	1.31%	1.69%	2.73%	2.91%	0.1%	1.28%	2.26%	1.89%	2.87%	0.33%	2.62%	3.57%	1.77%	2.03%	6.28%
CCNC(=O)O[C@H]1CN[C@H](C#Cc2cc3ncnc(Nc4ccc(OCc5cccc(F)c5)c(Cl)c4)c3s2)C1	1.95%	2.86%	0.32%	1.32%	0.05%	-0.04%	-1.01%	1.63%	0.86%	1.4%	2.88%	2.25%	-0.58%	8.05%	5.53%	4.38%	-0.29%	2.46%	2.35%	0.44%
COc1cccc(-c2c[nH]c3c(N/N=C/c4ccncc4)ncnc23)c1	7.68%	3.52%	11.7%	2.76%	7.19%	1.21%	7.47%	2.28%	11.7%	1.63%	10.6%	4.36%	19.1%	4.85%	18.2%	2.69%	1.84%	1.39%	6.84%	0.02%
